Experimental data taken from PubChem BioAssay.
“And” between values parts separate entries of the source, which are not always exact repeats. Equal values may be shown once. Inconclusive results are not listed. The source made the active and inactive calls. Unless noted, the rule behind the calls is not given here.

Columns and labels:
[1] = target: GTPase HRas (Homo sapiens) (UniProt P01112); test: inhibitors of GTP binding to wildtype Ras, dose response, biochemical, multiplex bead flow cytometry (AID 1335;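 active = fitted half-maximal concentration within 10 nM to 100 µM, steepness 0.5 to 2, significant signal drop, low assay interference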); details: bead-based flow cytometry, Bodipy-GTP binding to GST-Ras; at 100 µM (top of the series)
GTPase HRas (Homo sapiens), sequence (P01112 whole entry, looked up): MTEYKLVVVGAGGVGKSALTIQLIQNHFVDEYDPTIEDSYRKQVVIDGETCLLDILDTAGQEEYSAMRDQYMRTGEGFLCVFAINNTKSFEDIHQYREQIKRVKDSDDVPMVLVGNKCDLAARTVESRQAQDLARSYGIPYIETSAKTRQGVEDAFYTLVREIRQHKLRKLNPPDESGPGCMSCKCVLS

[2] = yeast TOR pathway RPL19A-GFP modulators, primary screen, cell-based, S. cerevisiae, multiplex flow cytometry (AID 1862; in the data active = percent of DMSO control GFP below about 86%;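 note: lower values mimic rapamycin by blocking the RPL19A rise seen in DMSO cells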); details: S. cerevisiae RPL19A-GFP strain, flow cytometry fluorescence, 3 h; at 10 µM; stronger effect = lower value
[3] = modulators of MEP2-GFP levels in yeast, primary screen, S. cerevisiae, multiplex flow cytometry (AID 1867;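 active = GFP response, as percent of the DMSO control, above the screen-wide mean plus 3 SD, about 139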;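 note: median GFP channel fluorescence of barcode-gated MEP2-GFP cells measured by flow cytometry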); details: S. cerevisiae MEP2-GFP strain, 3 h, at 10 µM, stronger effect = higher value
[4] = modulators of CIT2-GFP expression in yeast, primary screen, S. cerevisiae, GFP fusion, multiplex flow cytometry (AID 1870;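 active = percent response above a set limit, the screen-wide mean plus 3 SD, cut at about 130% in these data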;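 note: barcoded CIT2-GFP strain pooled with four other GFP strains with rapamycin as positive control; median GFP fluorescence per well over plate mean of DMSO wells so 100% = DMSO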); details: 3 h, at 10 µM, stronger effect = higher value
[5] = modulators of LAP4-GFP expression in yeast, primary screen, S. cerevisiae, multiplex flow cytometry (AID 1873;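 active = GFP signal, as percent of the solvent control, above the screen mean plus 3 SD, about 149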); details: 3 h, at 10 µM, stronger effect = higher value
[6] = modulators of AGP1-GFP expression in yeast TOR pathway, primary screen, cell-based, multiplex flow cytometry, S. cerevisiae (AID 1887;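 active = GFP signal above the screen-wide mean plus 3 SD, that is over about 124.5% of the solvent control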;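 note: AGP1-GFP fusion strain of S. cerevisiae within a five-strain barcoded multiplex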); details: 3 h, at 10 µM, stronger effect = higher value
[7] = inhibitors of CD8+ T cell-vesicle binding, pilot screen, LFA-1/ICAM-1 modulator project, MLPCN validation set, flow cytometry (AID 2523;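 active = response below a set limit, under 55% cells CD8-positive and vesicle-bound, and CD8 cells' 90th-percentile brightness under 279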;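 for vesicle binding response: mean PE anti-B7-1 fluorescence of CD8+ cells relative to row control; 100% = QL9-loaded vesicles with DMSO vehicle in the same plate row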); details: 2C mouse CD8+ T cells, at 7 µM, stronger effect = lower value; double positive events: measured here: CD8+/vesicle+ event percentage
[8] = target: Integrin beta-1 (Homo sapiens) + Integrin alpha-4 (Homo sapiens) (UniProt P13612+P05556); test: inhibition of HUTS-21 binding to VLA-4, pilot screen, VLA-4 allosteric modulator project, U937 cells, HUTS-21 mAb, flow cytometry, validation set (AID 2674;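 active = inhibition above 50%, about 3 SD of the validation set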;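 note: antibody binding induced by the VLA-4 ligand LDV present at three times its Kd; 0% = LDV ligand with antibody and no compound and 100% = antibody without LDV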); details: HUTS-21 LIBS mAb binding, at 6.7 µM, stronger effect = higher value
Integrin beta-1 (Homo sapiens) + Integrin alpha-4 (Homo sapiens), sequence (P05556 whole entry, looked up): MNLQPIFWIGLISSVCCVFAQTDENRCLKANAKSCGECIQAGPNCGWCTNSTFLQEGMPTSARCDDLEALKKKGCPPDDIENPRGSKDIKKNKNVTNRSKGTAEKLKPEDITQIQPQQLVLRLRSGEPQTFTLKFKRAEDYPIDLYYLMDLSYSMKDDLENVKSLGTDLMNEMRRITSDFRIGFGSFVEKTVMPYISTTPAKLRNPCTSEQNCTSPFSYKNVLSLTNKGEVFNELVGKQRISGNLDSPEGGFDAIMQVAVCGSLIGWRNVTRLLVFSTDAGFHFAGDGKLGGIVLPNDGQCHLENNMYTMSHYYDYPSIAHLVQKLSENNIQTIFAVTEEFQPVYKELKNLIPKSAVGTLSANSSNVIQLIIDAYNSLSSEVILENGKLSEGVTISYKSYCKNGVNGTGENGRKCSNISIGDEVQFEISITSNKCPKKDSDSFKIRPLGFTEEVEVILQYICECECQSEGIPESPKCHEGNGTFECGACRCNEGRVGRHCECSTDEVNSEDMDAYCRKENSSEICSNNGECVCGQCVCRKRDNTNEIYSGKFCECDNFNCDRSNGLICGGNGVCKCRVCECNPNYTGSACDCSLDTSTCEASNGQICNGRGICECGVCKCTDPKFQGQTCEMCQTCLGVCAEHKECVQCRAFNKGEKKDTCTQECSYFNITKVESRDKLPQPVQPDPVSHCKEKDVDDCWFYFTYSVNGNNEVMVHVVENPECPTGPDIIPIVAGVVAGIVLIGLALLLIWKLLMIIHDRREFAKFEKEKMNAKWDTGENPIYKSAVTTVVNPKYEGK
Integrin beta-1 (Homo sapiens) + Integrin alpha-4 (Homo sapiens), sequence (P13612 whole entry, looked up): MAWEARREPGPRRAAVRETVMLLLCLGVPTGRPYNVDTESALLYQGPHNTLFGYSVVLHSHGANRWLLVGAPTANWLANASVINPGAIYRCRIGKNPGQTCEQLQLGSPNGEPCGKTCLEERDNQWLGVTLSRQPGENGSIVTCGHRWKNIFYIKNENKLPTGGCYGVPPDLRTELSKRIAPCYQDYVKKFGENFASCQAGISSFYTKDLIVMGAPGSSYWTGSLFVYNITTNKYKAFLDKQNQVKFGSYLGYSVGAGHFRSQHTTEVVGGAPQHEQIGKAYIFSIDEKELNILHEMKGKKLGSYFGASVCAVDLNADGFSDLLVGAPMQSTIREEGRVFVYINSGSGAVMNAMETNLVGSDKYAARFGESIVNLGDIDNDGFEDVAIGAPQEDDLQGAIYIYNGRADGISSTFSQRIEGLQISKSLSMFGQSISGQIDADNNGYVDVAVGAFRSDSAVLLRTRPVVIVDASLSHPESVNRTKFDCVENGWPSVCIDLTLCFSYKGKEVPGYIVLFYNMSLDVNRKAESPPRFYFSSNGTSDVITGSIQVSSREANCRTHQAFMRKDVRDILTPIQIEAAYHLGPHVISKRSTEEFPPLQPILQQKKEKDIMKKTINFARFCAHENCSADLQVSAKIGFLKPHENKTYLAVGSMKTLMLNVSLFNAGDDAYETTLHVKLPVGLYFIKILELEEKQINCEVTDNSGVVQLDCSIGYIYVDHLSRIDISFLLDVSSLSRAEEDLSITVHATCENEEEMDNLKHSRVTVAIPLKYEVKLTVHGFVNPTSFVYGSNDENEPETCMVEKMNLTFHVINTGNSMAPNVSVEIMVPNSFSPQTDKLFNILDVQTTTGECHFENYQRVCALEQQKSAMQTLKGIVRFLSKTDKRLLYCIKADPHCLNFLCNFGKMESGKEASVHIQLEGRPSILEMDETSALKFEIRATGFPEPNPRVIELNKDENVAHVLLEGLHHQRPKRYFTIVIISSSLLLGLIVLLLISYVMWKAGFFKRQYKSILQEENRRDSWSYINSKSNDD

[9] = superoxide lowering in aged yeast cells, pilot screen, validation compound set (AID 2706;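 active = superoxide response below 65% of plate, a cut near 3 SD across the whole screen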;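 note: yeast exposed to compound for one week at 30 degrees C before staining; 100% = mean of all compound wells on the same plate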); details: S. cerevisiae aging, superoxide DHE fluorescence; at 10 µM; stronger effect = lower value
[10] = target: Beta-adrenergic receptor kinase 1 (Homo sapiens) (UniProt P25098); test: GRK2 binders displacing RNA aptamer, biochemical, validation, human GRK2, bead flow cytometry (AID 488806;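 active = aptamer binding inhibition above 30%, about 3 SD of noise from non-fluorescent compounds; inactive = inhibition at or below 30%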); details: bead-bound GRK2, FAM-aptamer displacement, at 10 µM, stronger effect = higher value
[11] = target: Beta-2 adrenergic receptor (Homo sapiens) (UniProt P07550); test: beta2AR agonists driving receptor internalization, pilot screen, cell-based, FAP fluorogen, flow cytometry, validation set (AID 504459;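 active = percent response above 42, roughly 3 SD of non-fluorescent test compounds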;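 note: agonist-driven loss of surface beta2AR via internalization measured by FAP dye flow cytometry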); details: Am2.2-beta2AR cells, FAP surface receptor flow cytometry; at 10 µM; stronger effect = higher value
Beta-2 adrenergic receptor (Homo sapiens), sequence (P07550 whole entry, looked up): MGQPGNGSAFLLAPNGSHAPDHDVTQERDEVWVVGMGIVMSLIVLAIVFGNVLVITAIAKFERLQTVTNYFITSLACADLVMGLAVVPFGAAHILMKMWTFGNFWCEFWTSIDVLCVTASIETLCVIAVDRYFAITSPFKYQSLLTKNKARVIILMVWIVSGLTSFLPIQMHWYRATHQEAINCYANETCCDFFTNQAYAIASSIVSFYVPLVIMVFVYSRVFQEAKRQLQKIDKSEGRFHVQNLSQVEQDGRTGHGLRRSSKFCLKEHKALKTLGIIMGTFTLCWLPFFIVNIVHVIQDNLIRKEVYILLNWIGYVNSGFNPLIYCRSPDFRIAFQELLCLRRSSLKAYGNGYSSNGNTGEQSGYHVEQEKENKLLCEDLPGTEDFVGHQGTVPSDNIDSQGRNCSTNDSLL

[12] = target: AP-2 complex subunit beta (Homo sapiens) (UniProt P63010); test: inhibitors of arrestin peptide binding to AP2, pilot screen, biochemical, validation set, GST-AP2 beads, flow cytometry (AID 504541;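 active = inhibition above 54%, about 3 SD of non-fluorescent compounds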;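 note: AP2 carries R879A mutation and is captured from E. coli lysate; bead-bound FITC arrestin peptide fluorescence measuring arrestin peptide binding to AP2; 0% = DMSO wells and 100% = excess unlabeled arrestin peptide control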); details: FITC arrestin peptide, at 10 µM, stronger effect = higher value
AP-2 complex subunit beta (Homo sapiens), sequence (P63010 whole entry, looked up, one chain of several): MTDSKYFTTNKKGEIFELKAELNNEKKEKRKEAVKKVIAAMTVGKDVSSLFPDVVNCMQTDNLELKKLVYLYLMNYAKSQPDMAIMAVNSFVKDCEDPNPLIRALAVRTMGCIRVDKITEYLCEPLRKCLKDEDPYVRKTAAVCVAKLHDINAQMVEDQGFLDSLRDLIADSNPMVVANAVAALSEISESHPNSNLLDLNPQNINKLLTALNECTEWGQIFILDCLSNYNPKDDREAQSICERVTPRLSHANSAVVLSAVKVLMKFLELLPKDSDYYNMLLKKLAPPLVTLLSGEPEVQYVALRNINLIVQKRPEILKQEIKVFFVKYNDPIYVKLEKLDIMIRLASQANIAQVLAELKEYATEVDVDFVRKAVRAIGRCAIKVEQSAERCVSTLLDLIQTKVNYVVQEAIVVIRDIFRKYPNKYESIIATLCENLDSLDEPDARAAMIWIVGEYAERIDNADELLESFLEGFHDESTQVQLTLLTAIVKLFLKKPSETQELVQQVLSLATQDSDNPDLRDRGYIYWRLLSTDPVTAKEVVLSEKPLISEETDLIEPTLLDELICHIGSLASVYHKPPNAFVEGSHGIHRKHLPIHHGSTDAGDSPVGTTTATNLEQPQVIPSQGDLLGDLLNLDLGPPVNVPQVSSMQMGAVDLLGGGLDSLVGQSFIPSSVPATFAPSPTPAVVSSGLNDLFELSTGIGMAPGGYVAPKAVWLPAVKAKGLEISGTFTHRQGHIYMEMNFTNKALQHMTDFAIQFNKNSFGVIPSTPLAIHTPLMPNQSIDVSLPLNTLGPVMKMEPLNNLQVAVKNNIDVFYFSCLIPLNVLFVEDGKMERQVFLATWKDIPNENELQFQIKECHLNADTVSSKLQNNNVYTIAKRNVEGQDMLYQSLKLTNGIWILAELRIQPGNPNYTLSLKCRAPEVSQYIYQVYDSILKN

[13] = yeast V-ATPase proton transport modulators, S. cerevisiae, pHLuorin, HTS validation (AID 504600; in the data active = response above about 15%;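 note: plate controls were DMSO for no effect and reference compound for full effect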); details: S. cerevisiae pHLuorin cytosolic pH, at 10 µM, stronger effect = higher value
[14] = system: anti-desmoglein-3 scFv antibody binding to human DSG3; test: inhibitors of anti-DSG3 scFv binding to DSG3, pilot screen, biochemical, validation compound set, bead-based, flow cytometry (AID 588368;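 active = binding below the plate cutoff, the plate median minus 3 SD, with a reading above zero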;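 note: signal is the median channel fluorescence of bead-bound GFP antibody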); details: Protein G beads, DSG3-Fc, scFv-GFP binding, at 10 µM, stronger effect = lower value
[15] = system: Botulinum neurotoxin type F light chain protease (Clostridium botulinum); test: Botulinum neurotoxin type F light chain protease inhibition, multiplex microsphere flow cytometry, validation set (AID 588459); details: multiplex microsphere protease substrate cleavage assay, at 10 µM, stronger effect = higher value
[16] = target: Botulinum neurotoxin type A (Clostridium botulinum) (UniProt P0DPI0); test: BoNT/A light chain protease inhibitors, biochemical, multiplex microsphere flow cytometry, validation set (AID 588460); details: at 10 µM, stronger effect = higher value
Botulinum neurotoxin type A (Clostridium botulinum), sequence (P0DPI0 whole entry, looked up): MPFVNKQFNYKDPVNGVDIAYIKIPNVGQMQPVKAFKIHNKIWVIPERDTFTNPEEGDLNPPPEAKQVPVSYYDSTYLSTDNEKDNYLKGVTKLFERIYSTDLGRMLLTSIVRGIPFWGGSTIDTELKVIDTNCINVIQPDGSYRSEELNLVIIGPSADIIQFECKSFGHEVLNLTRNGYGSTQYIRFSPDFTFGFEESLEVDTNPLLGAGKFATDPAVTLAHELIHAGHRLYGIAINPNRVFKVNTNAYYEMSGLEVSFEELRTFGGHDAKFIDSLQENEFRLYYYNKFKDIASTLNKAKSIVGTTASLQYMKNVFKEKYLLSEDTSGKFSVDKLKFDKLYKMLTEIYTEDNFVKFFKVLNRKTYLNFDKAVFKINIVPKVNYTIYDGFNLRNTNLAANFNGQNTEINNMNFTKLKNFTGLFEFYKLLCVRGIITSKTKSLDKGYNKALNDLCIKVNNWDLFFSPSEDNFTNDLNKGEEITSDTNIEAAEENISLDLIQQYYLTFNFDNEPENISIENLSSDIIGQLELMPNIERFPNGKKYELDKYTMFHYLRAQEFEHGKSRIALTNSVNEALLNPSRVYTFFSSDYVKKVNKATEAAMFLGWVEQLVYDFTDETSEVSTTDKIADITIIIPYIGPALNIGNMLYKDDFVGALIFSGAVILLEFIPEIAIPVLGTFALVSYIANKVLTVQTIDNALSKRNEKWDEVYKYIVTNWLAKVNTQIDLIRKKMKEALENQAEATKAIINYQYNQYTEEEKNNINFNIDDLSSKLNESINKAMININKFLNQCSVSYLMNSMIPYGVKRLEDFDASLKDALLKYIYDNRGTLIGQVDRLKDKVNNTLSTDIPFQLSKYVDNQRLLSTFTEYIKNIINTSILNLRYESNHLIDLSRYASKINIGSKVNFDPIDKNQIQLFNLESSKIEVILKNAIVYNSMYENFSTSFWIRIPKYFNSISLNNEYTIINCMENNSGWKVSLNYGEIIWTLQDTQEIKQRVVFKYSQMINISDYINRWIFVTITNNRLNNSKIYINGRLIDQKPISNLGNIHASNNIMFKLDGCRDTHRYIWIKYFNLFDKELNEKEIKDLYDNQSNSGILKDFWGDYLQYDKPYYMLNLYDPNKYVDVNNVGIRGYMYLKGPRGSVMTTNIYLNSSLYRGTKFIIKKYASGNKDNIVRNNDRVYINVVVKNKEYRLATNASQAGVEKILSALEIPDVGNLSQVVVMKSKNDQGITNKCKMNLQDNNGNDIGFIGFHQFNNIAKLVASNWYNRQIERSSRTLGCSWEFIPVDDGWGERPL

[17] = target: Lethal factor (Bacillus anthracis) (UniProt P15917); test: Lethal factor protease inhibitors, Bacillus anthracis, multiplex microsphere cleavage assay, validation set (AID 588461); details: flow cytometry, at 10 µM, stronger effect = higher value
[18] = inhibitors of fungal efflux pumps CDR1, CDR2, MDR1, pilot screen, validation compound set, multiplex, phenotypic (AID 588506;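 active = efflux inhibition above 0.42, the validation set average plus 4 SD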;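 note: Nile Red retained in cells so higher fluorescence means more efflux inhibition; 0 = negative control wells and 1 = enniatin B 25 µM full block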); details: S. cerevisiae pump-expressing triplex, Nile Red efflux flow cytometry; at 10 µM; stronger effect = higher value
[19] = target: ATP-binding cassette sub-family B member 6 (Homo sapiens) (UniProt Q9NP58); test: ABCB6 transporter inhibitors, pilot screen, K562-ABCB6 cells, flow cytometry, validation set (AID 588550;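 active = inhibition above the screen-wide mean plus 3 SD, about 51%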;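 note: 0% = DMSO wells and 100% = benzethonium chloride 70 µM positive control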); details: K562-ABCB6 porphyrin accumulation, 1 h, at 10 µM, stronger effect = higher value
[20] = promoters of myeloid differentiation in arrested cells, primary screen, cell-based, GFP/MAC1 double positive, flow cytometry, validation set (AID 588685;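 active = differentiation response of at least 50%, scaled between solvent and reference control, from cells with both markers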;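 note: compound exposure lasts four days before antibody staining and flow analysis; 0% = DMSO wells and 100% = 5 µM fulvestrant positive control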); details: ER-HoxA9 marrow cells, stronger effect = higher value

O=c1[nH]c(=S)[nH]c(O)c1N=Nc1cc2c(cc1[N+](=O)[O-])OCO2
66.6%: GTP binding, percent of control [1]

C[C@]12CC[C@@H](O)C[C@@H]1CC[C@@H]1[C@@H]2CC[C@]2(C)[C@@H](O)CC[C@@H]12
inactive: percent of DMSO control GFP [2] 95.4% | GFP response vs DMSO [3] 107% | percent response of DMSO control [4] 83% | GFP response, % of DMSO [6] 106% | vesicle binding response [7] 122% | inhibition [8] -7.79% | superoxide response (% of plate) [9] 98% | aptamer binding inhibition [10] 3% | response [11] 0.4% | inhibition [12] -7.18% | response [13] 2.4% | binding (% of control) [14] 103% | inhibition [15] 1.2% | inhibition [16] 0.9% | inhibition [17] 3.5% | efflux inhibition (fraction of control) [18] 0.08 | inhibition [19] 7% | differentiation response [20] -13.3%
active: GFP response vs DMSO [5] 150%
58.5%: double positive events [7]

Cc1cc(C)cc(N2C(=O)NC(=O)/C(=C\C=C\c3ccco3)C2=O)c1
83.8%: GTP binding, percent of control [1]

CN(C)c1ccc(/C=C/C=C2/C(=O)NC(=O)N(c3ccccc3)C2=O)cc1
81.4%: GTP binding, percent of control [1]

CC[C@@H]1C(=O)OC[C@@H]1Cc1cncn1C
65.5% and 68.4%: double positive events [7]
inactive: percent of DMSO control GFP [2] 89.8% | percent response of DMSO control [4] 112% | GFP response vs DMSO [5] 88% | GFP response, % of DMSO [6] 86.3% | vesicle binding response [7] 171% and 339% | inhibition [8] 13.2% and 5.49% | superoxide response (% of plate) [9] 82.6% and 106% | aptamer binding inhibition [10] 7% and 4% | response [11] 1.92% and 3.7% | inhibition [12] 14.2% and -5.27% | response [13] -2.39% and 0.38% | binding (% of control) [14] 104% and 95.6% | inhibition [15] -1.2% and -3.1% | inhibition [16] -0.7% and 0.7% | inhibition [17] -1.2% and 7% | efflux inhibition (fraction of control) [18] 0.16 and 0.05 | inhibition [19] 3% and 12% | differentiation response [20] 14.7% and 20.5%
active: GFP response vs DMSO [3] 144%

CCOc1ccc(C2SCC(=O)Nc3c2c(C)nn3C2CCOC(C)(C)C2)cc1 (stereo not given)
150%: GTP binding, percent of control [1]

Cc1ccccc1OCCCn1cc(C(=O)O)c2ccccc21
92.4%: GTP binding, percent of control [1]

O=C1CN=C(c2ccccc2F)c2cc(Cl)ccc2N1
inactive: percent of DMSO control GFP [2] 90.9% | percent response of DMSO control [4] 95.2% | GFP response vs DMSO [5] 78.7% | GFP response, % of DMSO [6] 88% | vesicle binding response [7] 272% | inhibition [8] 1.61% | superoxide response (% of plate) [9] 98.6% | aptamer binding inhibition [10] -3% | response [11] -21.4% | inhibition [12] 43.2% | response [13] -7.23% | binding (% of control) [14] 94.8% | inhibition [15] 3.7% | inhibition [16] 0.4% | inhibition [17] 1.5% | efflux inhibition (fraction of control) [18] 0.27 | inhibition [19] 14% | differentiation response [20] 11.5%
active: GFP response vs DMSO [3] 147%
67.2%: double positive events [7]

C[C@]12CCC(=O)C=C1CCC1C2CC[C@@]2(C)C1CC[C@@]2(O)CC#N (stereo not given in full)
71.1%: double positive events [7]
inactive: percent of DMSO control GFP [2] 99.8% | GFP response vs DMSO [3] 105% | percent response of DMSO control [4] 101% | GFP response vs DMSO [5] 90.7% | GFP response, % of DMSO [6] 98% | vesicle binding response [7] 961% | inhibition [8] 12% | superoxide response (% of plate) [9] 95.6% | aptamer binding inhibition [10] 5% | response [11] -3.28% | inhibition [12] -0.45% | response [13] -1.52% | binding (% of control) [14] 97.9% | inhibition [15] 3.3% | inhibition [16] -0.9% | inhibition [17] -2.6% | efflux inhibition (fraction of control) [18] -0.07 | inhibition [19] 8% | differentiation response [20] 11%

COc1ccc(-c2nc3ccccc3c(=O)o2)cc1
78.9%: double positive events [7]
inactive: percent of DMSO control GFP [2] 103% | GFP response vs DMSO [3] 95.2% | percent response of DMSO control [4] 92% | GFP response vs DMSO [5] 106% | GFP response, % of DMSO [6] 87.9% | vesicle binding response [7] 308% | inhibition [8] -19.5% | superoxide response (% of plate) [9] 99.5% | aptamer binding inhibition [10] 1% | response [11] 12.6% | inhibition [12] -5.48% | response [13] -0.56% | binding (% of control) [14] 102% | inhibition [15] 1.8% | inhibition [16] 1.3% | inhibition [17] 0.8% | efflux inhibition (fraction of control) [18] 0.22 | inhibition [19] -2% | differentiation response [20] 2.4%

Nc1ccncc1
inactive: percent of DMSO control GFP [2] 97.9% | GFP response vs DMSO [3] 119% | percent response of DMSO control [4] 111% | GFP response vs DMSO [5] 77.6% | GFP response, % of DMSO [6] 99.6% | vesicle binding response [7] 218% | inhibition [8] -0.33% | superoxide response (% of plate) [9] 94.5% | aptamer binding inhibition [10] 1% | response [11] -11.6% | inhibition [12] -14.8% | response [13] -2.33% | binding (% of control) [14] 108% | inhibition [15] 2.4% | inhibition [16] -0.4% | inhibition [17] -3% | efflux inhibition (fraction of control) [18] -0.02 | inhibition [19] 13% | differentiation response [20] 4.09%
61%: double positive events [7]

CN1CC[C@@]23CCCC[C@@H]2[C@@H]1Cc1ccc(O)cc13
inactive: percent of DMSO control GFP [2] 99.4% | GFP response vs DMSO [3] 110% | percent response of DMSO control [4] 96.6% | GFP response vs DMSO [5] 98.6% | GFP response, % of DMSO [6] 100% | vesicle binding response [7] 47.7% | inhibition [8] -0.45% | superoxide response (% of plate) [9] 109% | aptamer binding inhibition [10] -1% | response [11] 2.76% | inhibition [12] 9.83% | response [13] -1.79% | binding (% of control) [14] 92% | inhibition [15] -10% | inhibition [16] -1.6% | inhibition [17] -1.3% | efflux inhibition (fraction of control) [18] -0.07 | inhibition [19] 2% | differentiation response [20] 3.18%
60.4%: double positive events [7]
